# Experimental data reported in the supplement of paper PMC6555819.
# Experiments:
# Assay in all cases: PBM binding z-score (relative to random genomic background probes); higher = stronger binding; sequences stand for … in GC…GCGATTGACAGCGTAGAATGAAGG
# [1] = system: FXR:RXRa (NR concentration 270 nM, RXRa partner concentration 90 nM)
# Summary of the method: (§1)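 Antibodies against each partner of ligand-free nuclear receptor dimers (one per run) detected binding on custom Agilent 4×180K protein-binding microarrays after 1 h incubation. The double-stranded probes had 34-nt variable regions carrying direct-repeat seeds, single-nucleotide variants, half-site ablations and random human genomic background sequences. Binding z-scores, from regression-normalized fluorescence, use the random background probes as reference.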
# [2] = system: LXRa:RXRa (NR concentration 270 nM, RXRa partner concentration 90 nM)
# Summary of the method: as §1
# [3] = system: LXRa homodimer (NR concentration 270 nM)
# Summary of the method: as §1
# [4] = system: LXRb:RXRa (NR concentration 270 nM, RXRa partner concentration 90 nM)
# Summary of the method: as §1
# [5] = system: LXRb homodimer (NR concentration 270 nM)
# Summary of the method: as §1
# [6] = system: PPARa:RXRa (NR concentration 270 nM, RXRa partner concentration 90 nM)
# Summary of the method: as §1
# [7] = system: PPARg:RXRa (NR concentration 180 nM, RXRa partner concentration 90 nM)
# Summary of the method: as §1
# [8] = system: PPARg:RXRa 270nM:90nM, anti-RXR (NR concentration 270 nM, RXRa partner concentration 90 nM)
# Summary of the method: as §1
# [9] = system: PPARg:RXRa 30nM:10nM, anti-RXR (NR concentration 30 nM, RXRa partner concentration 10 nM)
# Summary of the method: as §1
# [10] = system: PPARg:RXRa 90nM:30nM, anti-RXR (NR concentration 90 nM, RXRa partner concentration 30 nM)
# Summary of the method: as §1
# [11] = system: PPARg:RXRa DBDmut IVT, anti-RXR (DBD mutation: RXRa K156A/R161A, NR concentration 270 nM, RXRa partner concentration 90 nM)
# Summary of the method: as §1
# [12] = system: PPARg:RXRa IVT, anti-PPARg (NR concentration 270 nM, RXRa partner concentration 90 nM)
# Summary of the method: as §1
# [13] = system: PPARg DBDmut:RXRa IVT, anti-PPARg (DBD mutation: PPARg1 K132A/R137A, NR concentration 270 nM, RXRa partner concentration 90 nM)
# Summary of the method: as §1
# [14] = system: PPARg DBDmut IVT, anti-PPARg (DBD mutation: PPARg1 K132A/R137A, NR concentration 270 nM)
# Summary of the method: as §1
# [15] = system: PPARg homodimer (NR concentration 180 nM)
# Summary of the method: as §1
# [16] = system: PXR:RXRa (NR concentration 270 nM, RXRa partner concentration 90 nM)
# Summary of the method: as §1
# [17] = system: PXR homodimer (NR concentration 270 nM)
# Summary of the method: as §1
# [18] = system: RARa:RXR (NR concentration 270 nM, RXRa partner concentration 90 nM)
# Summary of the method: as §1
# [19] = system: RARa homodimer (NR concentration 270 nM)
# Summary of the method: as §1
# [20] = system: RARb:RXRa (NR concentration 270 nM, RXRa partner concentration 90 nM)
# Summary of the method: as §1
Sequence,PBM binding z-score [1],PBM binding z-score [2],PBM binding z-score [3],PBM binding z-score [4],PBM binding z-score [5],PBM binding z-score [6],PBM binding z-score [7],PBM binding z-score [8],PBM binding z-score [9],PBM binding z-score [10],PBM binding z-score [11],PBM binding z-score [12],PBM binding z-score [13],PBM binding z-score [14],PBM binding z-score [15],PBM binding z-score [16],PBM binding z-score [17],PBM binding z-score [18],PBM binding z-score [19],PBM binding z-score [20]
ACAGACAGGTGATGAAGGTAATTCAGGCTATCAT,-0.202,-0.317,-0.115,-0.471,-0.286,0.215,0.583,-0.256,0.0788,-0.356,0.125,0.521,0.823,0.3,0.3,-0.0311,-0.169,0.367,0.165,0.161
CGTCCAAGGTCAGTAGGTCAGTGAAAGCGACGTG,4.68,3.18,0.336,2.78,0.0496,5.1,6.2,6,2.74,4.9,5.03,6.09,0.33,0.924,4.32,3.23,0.64,4.46,1.39,5
AGGACGAGGGCAATGAGTTGATAGCACGGGTGGC,0.665,0.175,-0.256,-0.148,-0.403,0.903,1.12,0.232,-0.168,-0.187,1.76,1.02,0.439,0.19,0.218,1.55,4.82,0.678,-0.00105,2.12
AGAATGAGGTTATACGTAAATCAGGGAAGAAAGT,2.3,1.9,0.21,1.77,0.0752,3.24,2.5,2.79,0.991,2.07,3.33,2.28,0.904,1.57,0.789,1.18,0.834,1.77,0.337,1.59
CGTCAAAGTTTAAGGTAACGTAACAGAAAGCAGC,0.503,0.447,-0.218,0.466,-0.063,0.794,0.72,1.11,0.465,0.749,-0.15,0.591,0.678,-0.068,0.325,0.369,0.0704,0.975,0.46,2.12
CCCAGTTGGTCAAGGTCACACACGCTATAGGTAC,4.07,4.03,2.72,3.8,0.738,4.18,3.3,3.56,1.14,2.57,1.74,3.31,2.05,0.443,4.04,4.46,3.52,4.63,2.32,4.24
AGAATGAGGTTAAGATCAGGGATACAGAATACAT,2.25,1.75,0.0573,1.78,0.0208,3.7,2.77,2.46,0.866,1.71,3.07,2.89,0.847,0.843,0.828,1.23,0.547,2.08,0.49,1.92
TCTTGTAGATCAACAGGAGGTTAAGAATGATCGA,0.541,0.729,0.072,0.703,-0.4,1.41,0.296,1.52,2.59,2.06,1.72,0.852,0.795,0.577,0.581,0.825,0.00794,0.975,0.614,0.678
TCTTGTAGATCAACAGTAGGTTAAGAAAGATCGA,0.361,0.659,0.0852,0.659,-0.18,1.13,0.249,1.49,2.78,2.39,2.46,1.72,0.934,0.698,0.243,0.284,-0.303,0.504,0.265,0.132
